Bioassay records from PubChem BioAssay.
TrxR1 substrate: qHTS Assay for Substrates of Mammalian Selenoprotein Thioredoxin Reductase 1 (TrxR1): qHTS | 390,000 tested, 0.01% active | purified TrxR1 substrate turnover, NADPH consumption readout | Potency, µM (highest dose often 114 µM), inactives show at the top dose activity change, negative = substrate turnover; further: potency means the concentration at half of the fitted maximal effect; nearly all actives have a fitted effect of over 50% in size
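Rat TrxR1, dispensed at 90 nM, was prereduced with 400 uM NADPH (final) for 5 min at ~22 deg C, then incubated with compound 15 min before 400 uM selenite. A first-read NADPH fluorescence drop versus no-compound background flagged substrates.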
Coupling enz: qHTS Assay for Inhibitors of Fructose-1,6-bisphosphate Aldolase from Giardia Lamblia: Coupling assay counterscreen; coupling enzyme system counterscreen, AmpLite Red fluorescence; 290,000 tested, 0.67% active; activity change, negative = inhibition, % at 58.2 µM, hits read low; in the data active means activity change below about -30%
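Counterscreen of the coupled detection system alone, without aldolase: glyceraldehyde-3-phosphate coupling enzymes plus AmpLite Red readout. Compounds at 57.5 uM final, 10 min RT preincubation, 20 min RT reaction, fluorescence 525/598 nm.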
RORgamma inh: qHTS for inhibitors of ROR gamma transcriptional activity | Potency, µM (top dose mostly 53.6 µM), for the others: top-dose activity change, negative = inhibition, hits mostly inhibitors | Drosophila S2 Gal4-RORgamma UAS-luciferase reporter, 20 h | 310,000 tested, 5.4% active; further: potency means the concentration at half of the fitted maximal effect; nearly all actives have a fitted effect of over 60% in size
Target sequence (P51450 whole entry, looked up, the tested form may be a part): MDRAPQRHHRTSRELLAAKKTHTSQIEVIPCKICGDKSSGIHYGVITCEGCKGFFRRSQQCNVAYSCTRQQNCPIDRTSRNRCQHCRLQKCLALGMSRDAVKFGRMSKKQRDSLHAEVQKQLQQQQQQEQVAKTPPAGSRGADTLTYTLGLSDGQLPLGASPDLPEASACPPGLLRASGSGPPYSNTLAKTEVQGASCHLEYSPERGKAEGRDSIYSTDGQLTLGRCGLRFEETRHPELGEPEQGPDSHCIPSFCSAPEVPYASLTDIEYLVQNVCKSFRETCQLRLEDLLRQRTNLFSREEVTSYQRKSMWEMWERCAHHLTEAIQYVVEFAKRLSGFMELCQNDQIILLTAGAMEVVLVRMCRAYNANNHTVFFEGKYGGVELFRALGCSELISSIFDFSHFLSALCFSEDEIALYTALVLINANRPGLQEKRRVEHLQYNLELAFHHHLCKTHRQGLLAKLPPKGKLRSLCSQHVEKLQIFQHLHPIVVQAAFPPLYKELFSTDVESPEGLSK
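Schneider cells (Drosophila), stable Gal4 DBD–ROR gamma + UAS-luc; 1 hr cmpd preincubation; Cu2+ induction 700 uM final; 20 hr ambient; luminescence.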
GALK inh: qHTS Assay for Inhibitors of Human Galactokinase (GALK); AID 1868, 2009; Potency, µM (titrated, usually from 57.5 µM), for inactives: at the top dose activity change, negative = inhibition, most hits filed as inhibitors; Purified GALK, Kinase-Glo residual ATP luminescence; 270,000 tested, 0.007% active; P51570; further: potency means the concentration at half of the fitted maximal effect
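5 nM enzyme, 35 uM ATP, 100 uM galactose, 20 mM HEPES pH8.0, 5 mM MgCl2; 1 h RT; residual ATP by Kinase-Glo Plus luminescence, qHTS format.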
rTrxR1 inhibitor: qHTS Assay for Inhibitors of Mammalian Selenoprotein Thioredoxin Reductase 1 (TrxR1): qHTS | recombinant rTrxR1, NADPH fluorescence consumption, selenite substrate | Potency, µM (highest dose often 114 µM), without a hit: at the top dose activity change, negative = inhibition, usual class: inhibitors | 390,000 tested, 1% active | AID 588453, 2011; further: potency means the concentration at half of the fitted maximal effect; nearly all actives have a fitted effect of over 65% in size
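Rat TrxR1 (90 nM in the dispensed reagent) was pre-reduced with 400 uM NADPH for 5 min at room temperature, then incubated with compound for 15 min. After 400 uM selenite was added, NADPH fluorescence (Ex 340/Em 450 nm) was followed for 8 min.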
Gal4-VP16 FLuc: VP16 counterscreen qHTS for inhibitors of ROR gamma transcriptional activity; Drosophila S2 Gal4-VP16 UAS-luciferase, luminescence, 20 h; Potency, µM (top dose mostly 53.6 µM), without a hit: at the top dose activity, negative = inhibition, hits mostly inhibitors; 310,000 tested, 3.5% active; AID 2546, 2010;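 further: Gal4-VP16 expression switched on by copper sulfate through the metallothionein promoter; potency means the concentration at half of the fitted maximal effect; nearly all actives have a fitted effect of over 50% in size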
* hit, by the source's call; i = inactive; ? = inconclusive; . = no result shown; [ ] = dose if it differs, or a comment. A selection: hits, their analogues and other compounds. The true share with any hit is near 5.9%. Unless noted, the call rests on the fitted dose curve; in most records, active means well fitted curve in the direction sought with a large enough effect; inconclusive means small, poorly fitted or top-dose-only effect, or another doubt; inactive means no such curve, though single readings can be large; an effect the other way counts as inactive or inconclusive. On the % scale 0 is the no-effect control and ±100 the full control effect.

SMILES	TrxR1 substrate	Coupling enz	RORgamma inh	GALK inh	rTrxR1 inhibitor	Gal4-VP16 FLuc
c1ccc2[nH]c(CN3CCOCC3)nc2c1	18%	3	-8%	0%	23%	6%
COc1ccc(C(=O)CCN2CCC(C)CC2)cc1	0%	2	?	-1%	0.71µM*	?
COc1ccc2c(c1)[nH]c1c(N3CCN(Cc4ccc5c(c4)OCO5)CC3)ncnc12	3%	-1	?	0%	-6%	10µM*
O=C(Nc1ccc2c(c1)OCCO2)C1CC(c2ccccc2Cl)=NO1 (configuration not stated)	-5%	1	-27%	.	11%	13%
C=CCNC(=S)NN(c1ccccc1)c1ccccc1	10%	1	2µM*	-3%	13%[57.1 µM]	6.3µM*
Cn1c(Cl)nc2c1c(=O)n(Cc1cccc(Br)c1)c(=O)n2C	0%	4	7%	0%	10%	5%
Cc1cccc(Cn2c(O)c(N=NC(=S)Nc3ccccc3F)c3ccccc32)c1	-5%	-6	3.2µM*	-1%	-3%	5µM*
Cc1cc(C)n(-c2nc3ccccc3nc2N2CCN(S(=O)(=O)c3ccc4ccccc4c3)CC2)n1	67%	1	-2%	3%	39%	1%
C#CCOCCOCCOCCNc1nc(N2CCN(C(=O)[C@H](CCCCN)n3cc(CC(C)O)nn3)CC2)nc(N2CCN(C(=O)[C@H](Cc3ccc(O)cc3)n3cc(CCO)nn3)CC2)n1 (some centres not stated)	3%	.	.	.	28%	.
Cc1ccc(NC(=O)CNc2ccc(OC(C)C)cc2)cc1	-6%	-5	-1%	0%	-12%	-12%
CN1C/C(=C/c2cccnc2)C(=O)/C(=C/c2cccnc2)C1	-11%	0	5.6µM*	-2%	10µM*	2.8µM*
O=C(Nc1ccc2sccc2c1)c1ccc(Cl)s1	10%	1	?	-3%	5%	-20%
CCCc1nc2c(sc3nc4c(cc32)COC(C)(C)C4)c(=O)n1Cc1ccco1	6%	0	-18%	-1%	11µM*	8%
O=C(NC1CCCCC1)N1CCNCC1	10%[2.29 µM]	3	7.9µM*	3%	16%[2.29 µM]	12%
Cc1ccc(NC(CC(=O)c2ccccc2)c2ccc(F)cc2)cc1 (configuration not stated)	-12%	-6	32%	0%	-10%	-1%
Cn1cc(S(=O)(=O)NCc2ccc3c(c2)OCO3)c(C(F)(F)F)n1	-1%	.	-11%	-3%	5%	13%
COc1cccc(/C=N/NC(=O)c2c(-c3ccccc3)noc2C)c1O	-7%	6	0.35µM*	1%	-8%	2µM*
CCOC(=O)c1cccc(NC(=O)CCS(=O)(=O)c2ccc(Br)s2)c1	-2%	1	-2%	1%	5%	-4%
CC(=O)c1ccc(NC(=S)NC(=O)/C=C/c2ccco2)cc1	-6%	5	10%[1.91 µM]	-2%	?	?
Cc1cc(/C=N/Nc2nc(N)ncc2[N+](=O)[O-])c(C)n1-c1cccc(C(F)(F)F)c1	.	-1	6.3µM*	-3%	.	?
O=C(N/N=C/c1ccc([N+](=O)[O-])o1)c1cc(-c2ccncc2)nc2ccccc12	5%	1	-19%	.	-11%	-14%
COc1ccc2oc(=Nc3ccccc3)c(-c3nc4ccccc4[nH]3)cc2c1	-10%	1	10µM*	-8%	-6%	?
COc1ccc(CCn2c(C)cc(C(=O)CCl)c2C)cc1OC	4%	-1	11µM*	-3%	?	20µM*
CC1=NN(C(=O)c2cccc(Cn3nc(C)c([N+](=O)[O-])c3C)c2)C(O)(C(F)(F)F)C1 (configuration not stated)	6%	-1	3.2µM*	0%	17%	7.1µM*
Cc1ccc(SCCC(=O)N/N=C/c2cccnc2)cc1	-4%	-32*	?	11%	16%	-4%
SMILES	TrxR1 substrate	Coupling enz	RORgamma inh	GALK inh	rTrxR1 inhibitor	Gal4-VP16 FLuc
Cc1sc2nc(COC(=O)c3c(F)cccc3F)[nH]c(=O)c2c1C	-5%[57.1 µM]	2	13µM*	7%	27%[57.1 µM]	23%
CCOC(=O)c1ccc(CC(=O)c2ccc(O)cc2O)o1	13%[57.1 µM]	1	18%	-2%	-6%[57.1 µM]	14%
O=C(NC(=S)Nc1ccc(N2CCOCC2)cc1)c1ccccc1	2%[57.1 µM]	0	8.9µM*	5%	?	?
Cc1noc(C)c1C(=O)N1CCC[C@@]2(CCN(c3cccc(-c4ccccc4)c3)C2)C1	.	-4	7%	.	.	0%
COCCn1c(C)cc(C(=O)CSc2cc(C)c3ccc(OC)cc3n2)c1C	-11%	0	6.3µM*	0%	-15%	2.2µM*
COc1ccc(N(C(=O)c2cc3ccccc3oc2=O)C2C=CS(=O)(=O)C2)c(OC)c1 (configuration not stated)	8%[57.1 µM]	3	-17%	11%	7%[57.1 µM]	-1%
COc1ccc(CNC(=O)CCc2nc3cc(S(=O)(=O)N(C)C)ccc3n2C)cc1OC	4%[57.1 µM]	1	0%	-8%	-2%	9%
COc1ccc(C(=O)CN2CCN(c3cc(C)nc4ccccc34)CC2)cc1	0%	1	-6%	7%	-22%	2%
Cc1ccc(C(=O)NC(=S)NCC(=O)c2ccccc2)cc1	-5%	1	?	0%	-3%	?
CCOC(=O)c1c(NC(=S)Nc2ccccc2)sc2c1CCN(CC)C2	9%[57.1 µM]	-12	8%	-2%	-33%[57.1 µM]	-3%
CN(c1cccc(Cl)c1)S(=O)(=O)c1cccc(C(=O)NC2=NCCS2)c1	-6%	2	7%	0%	12%	-5%
COc1ccccc1-c1cn[nH]c1-c1ccc(O)cc1O	6%	-4	?	-1%	14%	?
O=[N+]([O-])c1ccc(N=Nc2ncc[nH]2)cc1	-6%[57.1 µM]	-1	7.1µM*	.	?	6.3µM*
CCOc1ccccc1NC(=S)Nc1ccc(S(N)(=O)=O)cc1	0%	1	11µM*	9%	?	-26%
CCN1CCN(CCCNC(=O)c2cc3cc4ccc(OC)cc4nc3o2)CC1	i	0	-2%	-3%	?	-12%
O=C1/C(=N\S(=O)(=O)c2cccs2)C([n+]2ccc(CCCc3ccccc3)cc2)=C([O-])c2ccccc21	7%[57.1 µM]	-35*	-19%	2%	9%[57.1 µM]	?
Cc1ccc(S(=O)(=O)N(C)C)cc1NC(=S)NC12CC3CC(CC(C3)C1)C2	1%	-4	5µM*	3%	4%	5.6µM*
Cc1c(N/N=C(\C#N)C(=O)c2ccccc2)c(=O)n(-c2ccccc2)n1C	-16%	0	16µM*	-1%	-6%	?
Nc1ccccc1Nc1ccccc1	-2%	0	13µM*	0%	-2%	-12%
O=C(Cc1ccccc1)Nc1cccc([N+](=O)[O-])c1	-4%	0	16%	1%	10%	-14%
